Assay outcomes deposited in PubChem by Paczesny and Yang Labs, IUPUI and University of Michigan.
ST2 IL33 inh: blocks human ST2 binding to IL-33; inhibition, % for hits at 17 µM; AlphaLISA ST2-Fc/biotin-IL-33 interaction, 1 h; 78,000 compounds, 2.3% hits; AID 1259354; Q01638; in the data active = inhibition above about 30%
Target sequence (Q01638 whole entry, looked up): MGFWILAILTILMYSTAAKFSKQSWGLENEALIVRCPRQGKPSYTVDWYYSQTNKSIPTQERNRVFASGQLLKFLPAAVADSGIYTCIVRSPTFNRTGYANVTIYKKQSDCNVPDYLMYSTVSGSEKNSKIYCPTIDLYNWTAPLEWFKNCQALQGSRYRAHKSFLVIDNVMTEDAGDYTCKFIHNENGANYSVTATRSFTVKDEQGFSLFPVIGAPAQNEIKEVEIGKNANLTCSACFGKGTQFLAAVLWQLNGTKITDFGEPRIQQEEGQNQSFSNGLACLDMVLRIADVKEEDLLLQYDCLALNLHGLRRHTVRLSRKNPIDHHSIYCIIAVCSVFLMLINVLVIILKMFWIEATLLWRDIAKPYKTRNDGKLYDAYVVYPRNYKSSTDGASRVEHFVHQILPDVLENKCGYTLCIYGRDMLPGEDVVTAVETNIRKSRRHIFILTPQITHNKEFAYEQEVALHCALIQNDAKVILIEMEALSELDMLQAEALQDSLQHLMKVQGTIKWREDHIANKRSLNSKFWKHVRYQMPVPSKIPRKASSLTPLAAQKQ
Of the large screens only hits and unclear results are named; the others gave an inactive call. The entries come from a sample that favours hits as a whole.

Cc1c(C(C)NCCCc2ccccc2)cnn1-c1cccc(F)c1 (configuration not stated)	none
C=CCc1ccccc1OCCN1CCN(C)CC1	none
Cc1cc(NC(=O)c2ccc3c(c2)OCO3)nc2c1c(=O)oc1ccccc12	none
O=[N+]([O-])c1ccc(N2CCN(c3ccccc3)CC2)c2ncccc12	ST2 IL33 inh 32%
C=CCOc1cc(Br)c(/C=C2/NC(=O)NC2=O)cc1OC	none
CCN1CCCC1CN(CC1CCN(CCOC)CC1)C(=O)/C=C/C(C)C (configuration not stated)	none
Cc1nnc(SCCNC(=O)CN2CCCN(C)CC2)s1	none
O=C(NCC1CCCO1)c1cc2cc(Br)ccc2oc1=O (configuration not stated)	none
Cc1cccc(-c2noc(CN(C)C(=O)c3cnn4cc(C)cnc34)n2)c1	none
Oc1oc(-c2ccccc2)nc1C=Nc1cccc(F)c1	none
COc1ccc(NS(=O)(=O)c2ccc(NC(=O)COc3ccccc3)cc2)cc1	none
COc1cc(C2C3=C(CCCC3=O)NC3=C2C(=O)CCC3)cc(I)c1O	none
O=C(COC(=O)c1cc(=O)[nH]c2ccccc12)c1ccc(OCc2ccccc2)cc1	none
CCN1CCN(C(=O)c2cn(CC)c(=O)c3cc(OC)c(OC)cc23)CC1	none
Cc1cc2c(c(=O)[nH]1)C(=O)O/C2=C\c1cccs1	none
CC(Oc1ccc(Cl)cc1Cl)C(=O)Nc1cccc([N+](=O)[O-])c1 (configuration not stated)	ST2 IL33 inh 30.0%
COCCOC(=O)c1c(C)oc2ccc(OCc3c(Cl)cccc3Cl)cc12	none
COc1ccc(N2C(=O)c3cccnc3C2=O)c(OC)c1	none
CCCOc1ccc(C(O)=C2C(=O)C(=O)N(c3nccs3)C2c2cccs2)cc1 (configuration not stated)	none
CC(=O)[C@]1(O)Cc2c(O)c3c(c(O)c2[C@@H](O[C@H]2C[C@H](N)[C@H](O)[C@H](C)O2)C1)C(=O)c1ccccc1C3=O	ST2 IL33 inh 34%
CCn1cnc2cc(NCc3ccc(C)cc3)ccc21	none
COc1cccc(NC2=NC3CS(=O)(=O)CC3S2)c1 (configuration not stated)	none
CN1CCc2cc(Cl)c(O)cc2[C@@H](c2ccccc2)C1	none
COc1ccc(-c2cc(N3CCN(S(=O)(=O)c4ccc(NC(C)=O)cc4)CC3)ncn2)cc1	none
COc1ccc(C2CC(c3ccccc3Cl)n3nc(N)nc3N2)cc1 (configuration not stated)	none
COc1cccc(/C=C2/SC(=Nc3ccccc3)NC2=O)c1OC	none
CCOC(=O)C1=C(C)Nc2nc(SCc3ccccc3)[nH]c(=O)c2C1c1cccnc1 (configuration not stated)	none
C[C@H]1[C@@H]2[C@H]3OC(=O)[C@@H](C)[C@@H]3CC[C@@]2(C)CC[C@@H]1NC(=O)C1CC1	none
O=C(Nc1cc(Cl)cc(Cl)c1)c1cnc2n(c1=O)CCS2	none
Cc1cccc(-c2nsc(SCC(=O)N3CCc4ccccc43)n2)c1	none
CC(=O)c1cccc(NC(=O)CN2CCCN(Cc3ccccc3)S2(=O)=O)c1	none
Cc1ccc(S(=O)(=O)N=C2C=C(Nc3cccc(C(=O)O)c3)C(=O)c3ccccc32)c(C)c1	ST2 IL33 inh 48.0%
COc1ccc(C2C(C(=O)Nc3nc4ccccc4s3)=C(C)NC3=C2C(=O)CC(C)(C)C3)cc1 (configuration not stated)	none
CC(=O)N(C1=C(NC2CCCCC2)C(=O)c2ccccc2C1=O)c1ccc(F)c(F)c1	ST2 IL33 inh 45.0%
CNC(=O)c1ccc(Cn2c(=O)c3cc(OC)c(OC)cc3n(CC(=O)NCCC(C)C)c2=O)cc1	none
Cc1ccc(NC(=O)COc2c(C)ccc(C)c2C)c([N+](=O)[O-])c1	ST2 IL33 inh 33%
CCCCCCCCC#CCCCC(=O)O	none
COc1ccc2c(c1)C(C)(C)C1(C=Cc3cc([N+](=O)[O-])cc(OC)c3O1)N2C (configuration not stated)	ST2 IL33 inh 73%
O=C(Cn1c(=O)sc2ccccc21)N1CCN(c2ccccc2F)CC1	none
COCCCn1c(SCc2ccccc2C#N)nc2c(sc3ccccc32)c1=O	none
Cn1c(=O)c(CN2CCCC(OCc3ccccn3)C2)cc2ccccc21 (configuration not stated)	none
O=C(O)C(Cc1ccco1)n1ccnc1-c1cccnc1 (configuration not stated)	none
COC(=O)C1=C(NC(=O)c2cccc3ccccc23)CCS1	ST2 IL33 inh 44.0%
COc1cc(C(=O)N=C2C(C)=CC(=O)C=C2C)cc(OC)c1OC	none
Cc1ccc(CSC2=NCCN2C(=O)Cc2cccs2)cc1	none
O=S(=O)(c1ccccc1)c1nc(-c2ccc(Cl)cc2)oc1NCc1ccco1	none
Cc1nn(C(=O)CCCCCNC(=O)c2ccccc2)c(C)c1Cl	none
O=C(c1ccc(Cl)cc1)N1CCN(c2ccc([N+](=O)[O-])c3ncccc23)CC1	none
COc1ccc(C(=O)Nc2ccc(Cl)c(-c3nc4ncccc4o3)c2)cc1OC	none
CC(C)CN1CC(C(=O)N2CC(c3ccncc3)C2)CC1=O (configuration not stated)	none
Cc1noc([C@@H]2C[C@H](NS(=O)(=O)Cc3ccccc3)CN2C)n1	none
Cc1ccc(C2(c3noc(CN4CCN(c5nc6ccccc6o5)CC4)n3)CCCC2)cc1	none
COc1cccc(N2CCC(N3CCCC(N4CCN(c5ccccc5C)CC4)C3)CC2)c1 (configuration not stated)	none
O=C(CN1CCN(Cc2ccc(Cl)cc2)C1=O)NCc1ccc(Cl)cc1	none
O=C(O[C@@H]1Cc2c(O)cc(O)cc2O[C@@H]1c1cc(O)c(O)c(O)c1)c1cc(O)c(O)c(O)c1	ST2 IL33 inh 31%
COc1cc(Br)c(/C=C2\C(=O)N(c3ccccc3)N=C2C)cc1OC	none
CC(C)Oc1cccc(C(=O)C2CCCN(C3CCN(Cc4ccccn4)CC3)C2)c1 (configuration not stated)	none
COc1ccc(C2C(C#N)=C(N)Oc3nc[nH]c(=O)c32)cc1OC (configuration not stated)	none
Cc1[nH]n(-c2ccccc2)c(=O)c1C=Nc1ccc([N+](=O)[O-])cc1Cl	none
O=C(NCCc1ccccc1)c1cc(C2CC2)on1	none
CCC(C)OC(=O)C1=C(C)NC(=O)NC1c1cccc(Oc2ccccc2)c1 (configuration not stated)	none
CCOC(=O)c1c(NC(=O)C(C)Sc2cn(C)c3ccccc23)sc2c1CCCC2 (configuration not stated)	none
O=C(NCc1ccccc1)C(NS(=O)(=O)c1cccs1)c1ccccc1 (configuration not stated)	none
CC(C)c1noc([C@@H]2C[C@@H](O)CN2Cc2cc3ccccc3o2)n1	ST2 IL33 inh 38%
CC1=CCC(c2nnc(C)o2)C(c2ccc(Cl)cc2)C1 (configuration not stated)	none
COc1cc(C)[n+](OC(=O)N(c2ccccc2)c2ccccc2)c(C)c1	none
COC(=O)c1cccc(NC(=S)N[C@H]2CO[C@H]3[C@@H]2OC[C@@H]3n2nnnc2Oc2cccc(N(C)C)c2)c1	none
COc1ccccc1C(=O)Nc1cccc(-c2nc3ncccc3o2)c1	none
Cc1cccc(C2=N/C(=C\C=C\c3ccccc3)C(=O)O2)c1	ST2 IL33 inh 37%
O=C(O)CCC(=O)N[C@H]1CCN2C(=O)c3cc(-c4ccccc4F)ccc3NC(=O)[C@H]12	none
CCOc1ccc(C2C(C(=O)OC(C)C)=C(C)N=C3SCCC(=O)N32)cc1OCC (configuration not stated)	none
CCOc1ccc(NC2=CC(=NS(=O)(=O)c3ccc(F)cc3)c3ccccc3C2=O)cc1	ST2 IL33 inh 95.0%
CCOc1ccc(Cn2c(CNS(=O)(=O)c3ccc(C(C)C)cc3)nc3cccnc32)cc1	none
COc1ccccc1C(=O)NCCn1cc(SCC(=O)Nc2ccc(F)cc2)c2ccccc21	none
COc1ccc(-c2noc([C@@H]3C[C@@H](O)CN3Cc3ccc(Cl)cc3)n2)cc1	none
Cc1[nH]n(-c2ccc(Cl)cc2)c(=O)c1C=Nc1cccc(Nc2ccccc2)c1	ST2 IL33 inh 30%
COc1ccc(/C=C2/SC(=Nc3ccccc3)NC2=O)c(OC)c1OC	ST2 IL33 inh 45%
COc1ccc2c(=O)c(-c3csc(C)n3)coc2c1C	none
N#Cc1nc(COc2ccc(Br)cc2)oc1N1CCN(Cc2ccccc2)CC1	ST2 IL33 inh 56%
CCOC(=O)C1CCCN(C(=O)c2sc3ncn(CC(=O)N(CC)CC)c(=O)c3c2C)C1 (configuration not stated)	none
CC1CC(C)CN(C2CC(=O)N(c3ccccc3)C2=O)C1 (configuration not stated)	none
